Results: PubChem BioAssay AID504652 (National Center for Advancing Translational Sciences (NCATS), 2011)
“And” between values parts separate entries of the source, which are not always exact repeats. Equal entries are not always repeated. About 11,000 (3.1%) of roughly 360,000 compounds were called active. This is one part of a sample in which actives are shown more often than they occur. Cut-off read from the data, not from the text of the source: active = activity change below about -30%; inactive = the rest.

These molecules were tested against D(1A) dopamine receptor (Homo sapiens) (UniProt P21728) (assay: Antagonist of Human D 1 Dopamine Receptor: qHTS). Conditions: HEK293 TREx D1 cells, calcium flux, dopamine EC80; at 10 µM; active compounds read low.
Outline: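 Calcium flux readout: force-coupled, inducible Hek293 Trex D1 line, cells induced overnight at 30 C with tetracycline, dye-loaded 30–90 min at RT. Antagonism scored against EC80 dopamine challenge given 180 s after compound.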
% is set by controls: 0 for no effect and ±100 for the full control effect.

Chain of D(1A) dopamine receptor (Homo sapiens) (P21728 whole entry, looked up): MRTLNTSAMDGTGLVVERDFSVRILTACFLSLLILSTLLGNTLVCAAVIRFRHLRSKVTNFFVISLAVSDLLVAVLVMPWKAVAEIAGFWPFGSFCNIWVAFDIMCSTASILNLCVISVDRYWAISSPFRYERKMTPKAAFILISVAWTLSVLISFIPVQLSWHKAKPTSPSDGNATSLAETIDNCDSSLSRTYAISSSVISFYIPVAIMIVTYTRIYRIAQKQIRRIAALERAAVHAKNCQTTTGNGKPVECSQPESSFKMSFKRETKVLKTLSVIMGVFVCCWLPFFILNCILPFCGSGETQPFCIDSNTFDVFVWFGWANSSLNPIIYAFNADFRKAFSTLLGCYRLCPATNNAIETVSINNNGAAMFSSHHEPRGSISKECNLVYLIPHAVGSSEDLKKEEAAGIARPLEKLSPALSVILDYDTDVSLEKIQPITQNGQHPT

Compound | activity change, negative = inhibition
COC(=O)c1ccc(NC(=S)Nc2cccc(C)n2)cc1 | -4.64% (inactive)
CCC(=O)N(CCc1ccccc1)Cc1cc2cc(C)ccc2[nH]c1=O | 13.5% (inactive)
O=C(C1CCC1)N1CCN(c2ccccc2)CC1 | 6.47% (inactive)
CCCN1CN=C(NS(=O)(=O)c2ccc(NC(C)=O)cc2)NC1 | -3.05% (inactive)
COc1ccc(CC(=O)Nc2nnc3n2CCS3)cc1OC | 29.1% (inactive)
CC(=O)c1cc(NC(=O)c2ccccc2)c(=O)oc1/C=C/N(C)C | 0.591% (inactive)
Cc1cc(C)cc(NC(=O)CCCc2nc(-c3ccccc3Cl)no2)c1 | 5.87% (inactive)
CCC(=O)N1c2ccccc2CC1C(=O)N1CCN(c2ccccc2)CC1 (centres undefined) | -1.25% (inactive)
O=C(c1ccc(Oc2ccc(Cl)cc2)c([N+](=O)[O-])c1)N1CCCC1 | -38.6% (active)
Cc1ccc(Cl)cc1N(C)C(=O)C1CCCN(c2ncnc3onc(-c4ccc(F)cc4)c23)C1 (centres undefined) | 3.58% (inactive)
CCOc1cc(/C=N/O)ccc1OCc1ccccc1F | 0.806% (inactive)
O=S(=O)(NCCCN1CCOCC1)c1ccc(F)c(Cl)c1 | -34.6% (active)
COc1ccc(CN2C(=O)C(NC(=O)c3cccc(C)c3)(C(F)(F)F)N=C2c2ccccc2)cc1 (centres undefined) | 2.79% (inactive)
CCOc1ccccc1NC(=O)CCn1cnnn1 | -17.8% (inactive)
COc1ccc(C(=O)C2CCCN(S(=O)(=O)c3cccc(C)c3)C2)c(C)c1 (centres undefined) | 2.24% (inactive)
NCCCC[C@@H]1NC(=O)[C@H](CCC(=O)O)NC(=O)c2cc([N+](=O)[O-])cc(I)c2NCC[C@@H](C(N)=O)NC1=O | -2.74% (inactive)
Cc1nnc(NC(=O)C(c2ccccc2)c2ccccc2)s1 | 0.172% (inactive)
NS(=O)(=O)c1ccc(CNC(=O)c2cnccn2)cc1 | 9.99% (inactive)
Cc1nc(N)[nH]c(=O)c1Oc1cccc(C(F)(F)F)c1 | 7.25% (inactive)
Cc1c(C(=O)N2CCCC2)oc2c1-c1nn(CC(=O)NCc3ccc(OC(C)C)cc3)cc1CC2 | -7.55% (inactive)
O=Cc1c(Nc2ccccc2Cl)nc2ccccn2c1=O | 9.2% (inactive)

Compound | activity change, negative = inhibition
CN1CCN(CC(O)COCc2ccc3c(c2)OCO3)CC1 (centres undefined) | -5.88% (inactive)
Cc1ccc(NC(=O)OCCNC(=O)c2ccncc2)cc1 | -26.6% (inactive)
CCN1CCN(Cc2c(O)ccc3oc(C)c(C(=O)Nc4ccc(C)cc4C)c23)CC1 | 7.06% (inactive)
CCOC(=O)c1ccc(NC(=O)Cn2c(=O)n(-c3ccc(C)cc3)c(=O)c3c2cnn3C)cc1 | -7.04% (inactive)
Cc1ccc(Nc2c(-c3ccc(C)cc3)nc3cnccn23)cc1 | 12.3% (inactive)
Cc1c(Cl)cccc1-c1ccc(CNCCCSc2nnnn2C)o1 | -35% (active)
COC(=O)c1ccc(C2C(C(=O)Nc3ccccc3)=C(C)Nc3nc4ccccc4n32)cc1 (centres undefined) | 6.56% (inactive)
CCOC(=O)c1scc(-c2ccccc2)c1S(=O)(=O)Nc1ccccc1F | -3.82% (inactive)
CCn1cc(CN2CCC(C(=O)Nc3cccc(-c4cccc(Cl)c4)c3)CC2)c(C)n1 | -1.32% (inactive)
CC(=O)Nc1cc(C(=O)NCc2ccc(F)cc2Cl)ccc1Sc1ccc(Cl)cc1 | 9.87% (inactive)
CCOC(=O)CN(C)Cc1c[nH]c2ccccc12 | 0.896% (inactive)
Cc1cc2oc(C(=O)N(Cc3ccc(Cl)cc3)Cc3ccco3)c(C)c2cc1Cl | -1.03% (inactive)
CC1=C(C(=O)OCc2ccc(C)cc2)C(c2c(Cl)cccc2Cl)CC(=O)N1 (centres undefined) | 4.89% (inactive)
CCCCOc1ccc(CNC(=O)c2ccc3c(c2)N(C)C(=O)C2CCCCN32)cc1 (centres undefined) | 20.7% (inactive)
Cc1ccccc1-n1c(=O)c2ccccc2n(Cc2ccc(F)cc2)c1=O | 8.59% (inactive)
CCC(=O)N1CCc2cc(Br)cc(S(=O)(=O)NCc3ccc(Cl)cc3)c21 | 4.98% (inactive)
N#Cc1ccc(C(c2nnnn2CCc2ccccc2)N2CCCCCC2)cc1 (centres undefined) | 10.7% (inactive)
CN1CCN(CCC(=O)N/N=C/C=C2\N(C)c3ccccc3C2(C)C)CC1 | -8.35% (inactive)
Cc1c(C(=O)N2CCOCC2)[nH]c2ccc(OCc3ccccc3)cc12 | -45.7% (active)
Cc1ccc(S(=O)(=O)N2CCc3cc(C(=O)Nc4ccc(Cl)cc4C)ccc32)cc1 | 3.15% (inactive)
O=C(COc1ccc(Cl)cc1)Nc1ccccc1OCc1cc(=O)n2ccccc2n1 | 0.395% (inactive)

Compound | activity change, negative = inhibition
Cc1ccccc1C(=O)Nc1cc(C)c(O)c(-c2nc3ccccc3o2)c1 | 5.18% (inactive)
CC(=O)c1sc(NC(=O)C2=NN(c3ccccc3)C(=O)CC2)nc1C | 2.3% (inactive)
COc1ccc(N(C)C(=O)C2CCN(S(=O)(=O)c3cc(Br)cc4c3N(C(C)=O)CC4)CC2)cc1 | 6.85% (inactive)
COc1cccc(C(=O)NC2=NC(c3ccc(N(C)C)cc3)CC(=O)N2)c1 (centres undefined) | -6.47% (inactive)
Cc1ccccc1Nc1nc(N)nc(COC(=O)CCC(=O)c2ccc(F)cc2)n1 | -23.2% (inactive)
CC(Oc1ccc(Cl)cc1Cl)C(=O)/C=C/N(C)C (centres undefined) | -37.2% (active)
Cc1cccc(CNS(=O)(=O)c2ccc(-c3cnc(C4CC4)o3)cc2)c1 | -9.2% (inactive) and -2.23% (inactive)
CCCCN(CC)C(=O)c1ccc2c(c1)OCO2 | -2.46% (inactive)
Cc1nc(SC(C)C)[nH]c(=O)c1Cc1ccccc1 | -31.2% (active)
CC(C)Oc1ccc(NC(=O)c2cc3ccccc3o2)cc1 | -61.7% (active)
Cc1ccc(NC(=O)CCCNC(=O)c2ccc(Cl)cc2)cc1S(=O)(=O)N1CCCCC1 | 35.4% (inactive)
Cc1c(CN2CC[C@@H](N3CCN(c4ccccn4)CC3)[C@H](O)C2)[nH]c2ccc(F)cc12 | -30.2% (active)
Cc1nn(C)c(C)c1NS(=O)(=O)c1ccc(OC(F)(F)F)cc1 | -90.7% (active)
O=C(Cc1cccs1)Nc1nnc(SCc2ccc(F)cc2)s1 | -79.5% (active)
CCCCCOc1ccc(CSC2=NCCN2)cc1[N+](=O)[O-] | -42.1% (active)
COC(=O)c1c(NC(=O)C(C)Oc2ccc(Cl)c(C)c2)sc(C)c1C (centres undefined) | 14.5% (inactive)
Cc1ccc(S(=O)(=O)n2nc(-c3ccc(Cl)cc3)nc2NCc2ccccc2)cc1 | -3.44% (inactive)
CCc1cccc(NC(=O)c2cnc(N3CCOCC3)c3ccccc23)c1 | -4.31% (inactive)
Cc1c(NC(=S)NCc2ccc(F)cc2)cccc1[N+](=O)[O-] | -31.5% (active)
CC1CCN(c2c(NCc3ccc(C(=O)NCc4ccccc4)cc3)c(=O)c2=O)CC1 | -34.3% (active)
O=C(c1ccc(-c2ccccc2)cc1)C1CCCN(C(=O)c2cncs2)C1 (centres undefined) | -2.69% (inactive)

Compound | activity change, negative = inhibition
O=C(c1ccc(C(F)(F)F)cc1)N1CCC(c2nc(-c3ccc(S(=O)(=O)N4CCCC4)cc3)no2)CC1 | -0.206% (inactive)
COC(=O)c1ccccc1NC(=O)c1cnn(-c2ccc(F)cc2)c1-n1cccc1 | 15% (inactive)
Cc1ccc(NC(=S)NCCc2ccc(Cl)cc2)c(C)c1 | 22.5% (inactive)
Cn1cccc1C(=O)NNC(=O)COc1ccc(Br)cc1 | 16.4% (inactive)
CN(C(=O)CN(CCO)CC(=O)N(C)C(C)(C)Cc1ccccc1)C(C)(C)Cc1ccccc1 | -97.3% (active)
O=[N+]([O-])c1ccc(NCCCO)c(C(F)(F)F)c1 | 6.05% (inactive)
Cc1ccc2oc(=O)c3cnn(CC(=O)N4CCN(c5cccc(Cl)c5)CC4)c3c2c1 | 4.75% (inactive)
COc1ccc(OCCn2cc(C(=O)C3CCCCC3)c3ccccc32)cc1 | 10.3% (inactive)
FC(F)(F)c1cc(Nc2nc3ccccc3c3nncn23)ccc1Cl | -0.606% (inactive)
COCCNC(=O)c1ccc(N2CCC3(CC2)OCCO3)c([N+](=O)[O-])c1 | -74.3% (active)
O=[N+]([O-])c1ccccc1NCc1ccc(Cl)cc1 | -2.99% (inactive)
CCOc1ccc(-c2nonc2NC(=O)c2oc3ccc(CC)cc3c2C)cc1 | -6.14% (inactive)
O=C(Cn1c(-c2ccc(Cl)cc2)noc1=O)N1CCN(c2ccccc2F)CC1 | -13.7% (inactive)
Cn1c(=O)c(C(=O)O)nn(-c2ccccc2)c1=O | -4.78% (inactive)
CCc1cccc(C)c1NS(=O)(=O)c1ccc(-c2cc(C)no2)s1 | 24.4% (inactive)
CCC(C)NC(=O)c1ccc(N2CCC3(CC2)OCCO3)c([N+](=O)[O-])c1 (centres undefined) | -7.67% (inactive)
COc1cccc(C(=O)Nc2ccc(-c3cc(C(F)(F)F)nn3-c3ccccc3)cc2)c1 | -9.33% (inactive)
NS(=O)(=O)c1ccc(NC(=O)COC(=O)c2c3c(nc4ccccc24)/C(=C\c2ccc4c(c2)OCO4)CCC3)cc1 | -45.1% (active)
CSCCC(NC(=O)c1ccccc1)C(=O)N1CCCCCCC1 (centres undefined) | -32.7% (active)
CCOc1ccc(NC(=O)N(CCC(C)C)C(C)c2ccco2)cc1 (centres undefined) | -66.3% (active)
CCOc1ccccc1/C=N/NC(=O)CNC(=O)COc1ccccc1 | -1.88% (inactive)
